hcDAF12 agonist: activators of H. contortus DAF-12 nuclear receptor. 1.4% of 370,000 active. HEK293 hcDAF-12 lit1-tk-luc reporter, luminescence; 0% DMSO, 100% Δ7-dafachronic acid. activation, % at 6.8 µM;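 active = activation above the mean of all tested compounds plus 3 SD, cut at about 5.5% in these data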
SMARCA2 act: increases SMARCA2 function in MMTV reporter cells | MG213 cells, MMTV-luciferase reporter, dexamethasone, overnight | 1% of 370,000 active | AID 652017 | activation, % at 9.1 µM; in the data active = activation above about 7.8%
DAX1 inh-1: NR0B1 (DAX1) inhibition. 0.99% of 340,000 active. HEK293 Gal4-DAX1 luciferase reporter, luminescence. P51843. inhibition, % at 6.75 µM;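 active = inhibition above the mean over all tested compounds plus 3 SD, cut at about 4.2% in these data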;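 note: inhibition shows as a rise in luminescence from relieved DAX1 repression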
Target sequence (P51843 207-470 limits assumed): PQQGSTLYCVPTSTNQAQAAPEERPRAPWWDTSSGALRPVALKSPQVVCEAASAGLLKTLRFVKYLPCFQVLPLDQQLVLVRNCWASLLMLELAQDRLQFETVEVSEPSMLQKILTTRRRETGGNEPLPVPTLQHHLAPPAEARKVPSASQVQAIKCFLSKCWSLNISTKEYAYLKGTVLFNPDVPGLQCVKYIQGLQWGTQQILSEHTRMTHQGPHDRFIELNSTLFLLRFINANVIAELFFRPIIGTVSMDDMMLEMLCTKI
hgDAF-12 ag: hgDAF-12 agonism, primary luciferase screen; activation, % at 6.8 µM; HEK293 GAL4-hgDAF12 UAS-luciferase reporter, agonist luminescence; normalized to butyrate control; 1.8% of 370,000 active;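 active = activation above a cutoff set at the mean of all screened compounds plus 3 SD, cut at about 10% in these data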
ssDAF12 agonist: activators of S. stercoralis DAF-12 nuclear receptor | HEK293 ssDAF-12/GRIP1 lit1-tk-luc reporter, luminescence; % of 3 µM dafachronic acid response | activation, % at 6.8 µM | 1% of 370,000 active;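 active = activation above the mean over all tested compounds plus 3 SD, cut at about 0.9% in these data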
DAX1 inh-2: DAX1 (NR0B1) inhibition, primary screen. AID 652010. HEK293T StAR-luciferase reporter, SF-1/DAX-1 repression relief. 1.1% of 370,000 active. inhibition, % at 6.8 µM;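 active = inhibition above the mean over all tested compounds plus 3 SD, cut at about 3.6% in these data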;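 note: higher inhibition means more luminescence from relief of DAX-1 repression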
LXR ag: counter-screen for hcDAF-12 agonists: agonists of human LXR-beta; shares compounds with hcDAF12 agonist; HEK293 Gal4-LXR tk-luc reporter, luminescence, 24 h; normalized: DMSO 0%, positive control 100%; activation, % at 6.8 µM; 3,400 tested, under 10 active; AID 743027;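 active = mean percent activation of the reporter above a cutoff set as the average over tested compounds plus their standard deviation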
hcDAF12 ag: hcDAF-12 agonism, confirmation assay | shares compounds with hcDAF12 agonist | HEK293 hcDAF-12 lit1-tk-luc reporter, luminescence; % of Δ7-dafachronic acid response | activation, % at 6.8 µM | 61% of 3,400 active | AID 743032;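 active = mean activation across triplicate tests above the threshold derived from the earlier primary screen, cut at about 5.5% in these data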
Each line names hits and unclear results; the compound was inactive in the other large screens (follow-up assays come after a bar, where shown). Sampled rows, rich in hits. Any-hit rate of the full collection: about 4.8%.

Cc1nc(CS(=O)(=O)c2ccc(Cl)cc2)cc(Sc2ccccc2Cl)n1	none
Cc1cc(-c2ccccc2)n2ncc(-c3ccccc3)c2n1	hcDAF12 agonist 11, DAX1 inh-2 3.9 | LXR ag inactive | hcDAF12 ag 20
CCOC(=O)N1CCC(NC(=O)c2cc3c(-c4ccc(Cl)cc4)nn(C)c3s2)CC1	hcDAF12 agonist 7.8 | LXR ag inactive | hcDAF12 ag inactive
CCOc1ccc(-c2n[nH]c(=S)o2)cc1	none
c1ccn(-c2ccc(-c3ccn[nH]3)cc2)c1	hcDAF12 agonist 10, hgDAF-12 ag 13, ssDAF12 agonist 2.2 | LXR ag inactive | hcDAF12 ag inactive
N=c1oc2ccccc2cc1-c1nc(-c2ccccc2)cs1	hcDAF12 agonist 11, ssDAF12 agonist 1.1 | LXR ag inactive | hcDAF12 ag inactive
Cc1ccc(C(=O)Nc2ncc(Cc3ccccc3)s2)o1	hcDAF12 agonist 12, DAX1 inh-2 3.8 | LXR ag inactive | hcDAF12 ag 8.4
O=C1C(Cl)=C(Nc2ccccc2)C(=O)c2ccccc21	hcDAF12 agonist 7.9 | LXR ag inactive | hcDAF12 ag inactive
O=C(NC1CCCCN(Cc2cccc(Cl)c2)C1=O)c1ccc2ccccc2c1 (configuration not stated)	none (no result: DAX1 inh-1)
Cc1cccc(SCC(=O)Nc2ccc3c(c2)OCCO3)c1	hcDAF12 agonist 7.1 | LXR ag inactive | hcDAF12 ag 5.8
Cc1cc(C)nc(N2CCN(C(=O)CSc3nc4ccccc4nc3N3CC(C)OC(C)C3)CC2)n1 (configuration not stated)	none (no result: DAX1 inh-1)
CN1CCC/C1=C/C=C1\SC(=S)NC1=O	hcDAF12 agonist 7.0 | LXR ag inactive | hcDAF12 ag inactive
O=[N+]([O-])c1ccc(Nc2nc(Cl)nc(NCCO)n2)cc1	hcDAF12 agonist 6.8 | LXR ag inactive | hcDAF12 ag inactive
Cc1cc(C)c(C(=O)Nc2ccc3c(c2)OCCO3)c(C)c1	none
O=C(NNc1nc2ccccc2s1)c1ccc(F)cc1	hcDAF12 agonist 9.6, ssDAF12 agonist 2.1 | LXR ag inactive | hcDAF12 ag inactive
Cc1cc(=O)nc2c3ccccc3n(CC(=O)NCCCN3CCOCC3)n12	none (no result: hcDAF12 agonist, SMARCA2 act, hgDAF-12 ag, ssDAF12 agonist, DAX1 inh-2)
CCOC(=O)c1ccc(NC(=O)CSc2nc(SC)ns2)cc1	none
CN(c1ccccc1)S(=O)(=O)c1ccc(C(=O)Nc2nnc(C3CC3)o2)cc1	hcDAF12 agonist 7.2 | LXR ag inactive | hcDAF12 ag inactive
O=C(Nc1ccc2ccccc2c1)NC1CCCCN(Cc2ccc(Cl)cc2)C1=O (configuration not stated)	hcDAF12 agonist 9.2, ssDAF12 agonist 2.9 (no result: DAX1 inh-1) | LXR ag inactive | hcDAF12 ag inactive
Nc1ccc(-c2cnc3ccccc3n2)cc1	hcDAF12 agonist 7.1, hgDAF-12 ag 11 (no result: DAX1 inh-1) | LXR ag inactive | hcDAF12 ag 7.5
COP(N)(=O)C(CC(C)C)NC(=O)OCc1ccccc1 (configuration not stated)	none (no result: DAX1 inh-1)
Cc1onc(-c2ccccc2)c1C(=O)Nc1ccncc1	none
Cc1ccc(Nc2nc(-c3cccnc3)cs2)cc1C	hcDAF12 agonist 20, DAX1 inh-1 4.3, hgDAF-12 ag 19, ssDAF12 agonist 3.8 | LXR ag inactive | hcDAF12 ag 19
Cn1nc(-c2ccc(Cl)cc2)c2cc(C(=O)N3CCCC3)sc21	none
Cc1[nH]c2ccccc2c1C1=NNC(=Nc2ccc(F)cc2)SC1	hcDAF12 agonist 7.1, DAX1 inh-1 4.4 | LXR ag inactive | hcDAF12 ag inactive
CC(=O)c1ccc(-c2cc(C(C)=O)c3n(c2=O)CCC3)cc1	none (no result: DAX1 inh-1)
O=C1c2ccccc2-c2nnc(-c3ccccc3)cc21	hcDAF12 agonist 7.6, ssDAF12 agonist 1.8 | LXR ag inactive | hcDAF12 ag 6.0
COc1ccc2oc(=O)c(/C(C)=N/Nc3nc(-c4cc(C)ccc4C)cs3)cc2c1	hcDAF12 agonist 6.7 | LXR ag inactive | hcDAF12 ag inactive
COc1ccc2c(c1)[C@@H](NC(=O)c1ccncc1)[C@H](C)[C@H]2c1ccccc1	none (no result: DAX1 inh-1)
Cc1cc(C)cc(NC(=S)NC2CC3CCC(C2)N3Cc2ccco2)c1 (configuration not stated)	none
O=C(Cc1cccs1)NC1CCCCN(Cc2cccc(Cl)c2)C1=O (configuration not stated)	none (no result: DAX1 inh-1)
CCOc1ccccc1NC(=O)CNC(=O)N1CC(=O)Nc2ccccc21	hcDAF12 agonist 7.0 | LXR ag inactive | hcDAF12 ag inactive
N#CCC[C@@H]1CC[C@]2(CCCN(C(=O)C3CCCC3)C2)O1	none (no result: DAX1 inh-1)
C/C(=N\NC(=O)CSc1nnc(-c2ccccc2)n1-c1ccc(C)cc1)c1ccc(-c2ccccc2)cc1	none (no result: DAX1 inh-1)
Cc1c(-c2nc(-c3ccc(C(F)(F)F)cc3)no2)n(C)oc1=O	hcDAF12 agonist 9.5 (no result: DAX1 inh-1) | LXR ag inactive | hcDAF12 ag 7.9
NC(=O)c1ccccc1OCc1nc2ccccc2s1	hcDAF12 agonist 14, hgDAF-12 ag 13 | LXR ag inactive | hcDAF12 ag 14
CC(=O)N(NC(=O)c1ccc(C)cc1)C1CC(=O)N(c2ccccc2Cl)C1=O (configuration not stated)	hcDAF12 agonist 8.6 | LXR ag inactive | hcDAF12 ag inactive
O=C(C1CCCN(S(=O)(=O)c2ccc([N+](=O)[O-])cc2)C1)N1CCN(Cc2ccccc2)CC1 (configuration not stated)	none (no result: DAX1 inh-1)
COC(=O)C1=C(C)N(C)C(=NCc2ccccc2)NC1c1ccccc1 (configuration not stated)	none (no result: DAX1 inh-1)
CNCc1ccccc1OCC(=O)Nc1ccccc1	hcDAF12 agonist 7.0 | LXR ag inactive | hcDAF12 ag inactive
Cc1cc2ccccc2n1CCNC(=O)c1ccc(S(=O)(=O)N2CCCCC2)cc1	hcDAF12 agonist 7.5 | LXR ag inactive | hcDAF12 ag inactive
Cc1ccc(C(=O)/C=C/C(=O)c2ccc(C)cc2)cc1	none
O=C1CCC(=O)N1c1ccc(-c2nc3ccccc3s2)cc1	hcDAF12 agonist 7.3 | LXR ag inactive | hcDAF12 ag 9.5
Nc1cccc(-c2nc3ccccc3[nH]2)c1	hcDAF12 agonist 8.0 | LXR ag inactive | hcDAF12 ag inactive
C/C=C/c1ccc(OCC(=O)OCc2csc(Nc3ccc(C)cc3)n2)c(OC)c1	none
COc1ccc(C(C(=O)N(C)C2CCCC2)N(Cc2ccc(F)cc2)C(=O)c2ncn[nH]2)cc1OC (configuration not stated)	none (no result: DAX1 inh-1)

Assay outcomes deposited in PubChem BioAssay by The Scripps Research Institute Molecular Screening Center.
